Compound activity from PubChem BioAssay.
M1 PAM: human M1 muscarinic receptor positive allosteric modulators, primary screen, CHO-K1 cells, Fluo-8 calcium fluorescence, 1536-well. CHO-K1 hM1, ACh EC20; 0% = ACh EC20, 100% = maximal ACh. activation, % at 3 µM. hit rate 0.088% among 360,000. AID 588819, 2011; in the data active = activation above about 19%, passing the limit was not always enough
Target sequence (P11229 whole entry, looked up): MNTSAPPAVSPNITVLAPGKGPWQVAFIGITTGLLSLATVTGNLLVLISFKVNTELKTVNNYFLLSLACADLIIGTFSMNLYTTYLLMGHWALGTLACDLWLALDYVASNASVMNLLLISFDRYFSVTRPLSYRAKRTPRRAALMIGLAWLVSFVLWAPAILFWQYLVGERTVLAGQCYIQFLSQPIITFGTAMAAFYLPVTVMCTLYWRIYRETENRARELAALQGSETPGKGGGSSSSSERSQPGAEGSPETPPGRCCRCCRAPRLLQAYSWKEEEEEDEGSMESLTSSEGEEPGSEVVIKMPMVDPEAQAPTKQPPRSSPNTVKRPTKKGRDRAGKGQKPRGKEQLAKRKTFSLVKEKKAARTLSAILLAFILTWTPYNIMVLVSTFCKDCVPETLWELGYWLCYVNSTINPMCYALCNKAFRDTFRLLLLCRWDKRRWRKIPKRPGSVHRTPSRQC
M1 antag: human M1 muscarinic receptor antagonists, primary screen, CHO-K1 cells, Fluo-8 calcium fluorescence, 1536-well | AID 588852, 2011 | hit rate 1.3% among 360,000 | inhibition, % at 3 µM | Muscarinic acetylcholine receptor M1 (Homo sapiens), P11229 | CHO-K1 hM1, ACh EC80 antagonist;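 active = percent inhibition above its own plate's cutoff, namely the mean of that plate's compound wells plus 3 SD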;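 also: peak over basal fluorescence ratio during 140 s after agonist addition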
M1 PAM parental: nonselective calcium activators in parental CHO-K1 cells, primary screen, counter-screen for M1 PAM project, cell-based, Fluo-8 calcium fluorescence, full deck, 1536-well. hit rate 0.02% among 360,000. ATP EC20; 0% at ATP EC20, 100% at ATP max. activation, % at 3 µM. AID 602247, 2012;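 active = activation above the run cutoff, the mean activation of all test compounds plus 3 SD, cut at about 40% in these data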;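 also: peak over basal fluorescence ratio in a 140 s read after ATP addition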
M1 ag parental: counter-screen for M1 agonists: effect in parental CHO-K1 cells. Fluo-8 calcium fluorescence; scaled to maximal ATP response, vehicle zero. activation, % at 3 µM. hit rate 0.48% among 360,000. AID 602248, 2012; in the data active = activation above about 15%;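 also: untransfected CHO-K1 host cells lacking M1 receptor as counterscreen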
M1 ag: human M1 muscarinic receptor agonists, primary screen, Fluo-8 calcium fluorescence, CHO-K1 cells, HTS; CHO-K1 hM1, agonist mode; 0% DMSO, 100% acetylcholine EC100; hit rate 0.33% among 360,000; activation, % at 3 µM;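 active = activation above the run's mean compound activation plus 3 SD, cut at about 16% in these data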;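 also: peak over basal fluorescence ratio within a 140 s kinetic read after compound addition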
CHO-K1 Ca antag: nonselective inhibitor or artifact in parental CHO-K1 cells. inhibition, % at 3 µM. ATP-induced calcium, Fluo-8 fluorescence. hit rate 0.6% among 360,000;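 active = inhibition above a per-plate cutoff, the plate's mean sample inhibition plus 3 SD, cut at about 24% in these data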
A number is an active result; n = inactive; x = no result shown; + = active, no number. Most compounds without a hit are left out; they make up all but 2.4% or so of the library.

SMILES	M1 PAM	M1 antag	M1 PAM parental	M1 ag parental	M1 ag	CHO-K1 Ca antag
Cc1cc(OCCCCN2C(=O)NC(C)(C)C2=O)ccc1[N+](=O)[O-]	n	n	n	17.0	n	n
Cc1nc2sccn2c(=O)c1S(=O)(=O)NCc1ccccc1	n	n	n	n	n	25.4
CN(CCOc1ccc(Cl)cc1)C(=O)c1cc(-c2ccco2)nc2ccccc12	n	37.8	n	n	n	24.5
COc1ccc(NC(=O)c2c(F)c(F)c(F)c(F)c2F)cc1Cl	n	n	n	n	n	31.9
CN(C1CC(C)(C)NC(C)(C)C1)S(=O)(=O)CC12CCC(CC1=O)C2(C)C (stereo not drawn)	n	n	n	n	n	n
COC(=O)C1CC2=C(CCCC2=O)N(c2ccccc2)C1=O (stereo not drawn)	n	n	n	n	n	n
S=C(NCc1ccccc1)NCc1cccc(Cl)c1	n	n	n	n	n	59.8
O=C(OCC(=O)N1CCCCCC1)c1ccc([N+](=O)[O-])cc1Cl	n	n	n	n	n	n
COC(=O)c1[nH]c2c(c1C)C(=O)CC(c1ccc(OC)c(OC)c1)C2 (stereo not drawn)	n	n	n	23.2	n	n
O=C(O)c1cccc2c1-c1ccccc1/C2=N\Nc1ccccc1	n	n	n	n	n	n
CCCCN(CCCC)c1ccc(C(=O)c2ccccc2C(=O)O)c(O)c1	n	n	n	15	37	n
CC(C)NC1CCC(Nc2ccnc3cc(Cl)ccc23)CC1 (stereo not drawn)	n	n	n	n	n	n
CCN1/C(=C\C=C(C(C)=O)C(C)=O)Sc2ccccc21	n	n	n	16.7	n	n
CN1CCN(C(=O)c2ccccc2NC(=O)c2cccs2)CC1	n	+	n	n	n	n
O=C1COc2ccc(C(=O)CSc3nnc(Cc4ccccc4)o3)cc2N1	n	n	n	n	n	n
N#Cc1ccc(NC(=O)Nc2cccc(C#N)c2)cc1	n	n	n	18	n	31
O=C(CSc1n[nH]c(-c2ccccc2)n1)N1CCOCC1	n	n	n	n	n	n
COC(=O)c1c(Sc2ccccc2)c2ccccc2n1C	n	n	n	n	35.0	n
CC(C)OCCCNC(=O)C1CCC(CNS(=O)(=O)c2cccc3nsnc23)CC1 (stereo not drawn)	n	n	n	n	n	n
Cc1nc(-c2ccccc2)sc1C(N)=O	n	n	n	n	n	n
COc1ccc(N2C(=O)CCC(C(=O)NCCN3CCOCC3)C2c2ccc(OC)c(OC)c2)cc1 (stereo not drawn)	n	21.7	n	n	n	n
Cc1ccc(NS(=O)(=O)c2cccc3nsnc23)cc1C	n	40	n	n	n	n
CCOC(=O)c1cc(C(=O)c2cc(F)ccc2O)coc1=N	n	n	n	n	n	n
COc1ccc(CCN2C(=O)CS/C2=N\NC(=O)c2cccs2)cc1OC	n	n	n	17.6	n	n
CCCn1nnc(NC(=O)/C=C/c2ccc(C(C)C)cc2)n1	n	n	n	n	n	60
SMILES	M1 PAM	M1 antag	M1 PAM parental	M1 ag parental	M1 ag	CHO-K1 Ca antag
CCN(CC)CCOC(=O)C1c2ccccc2Oc2ccccc21	n	98.9	n	n	n	n
O=S1c2ccccc2Nc2ccccc21	27	n	n	n	n	n
N=c1sccn1CC(=O)Nc1cccc(S(N)(=O)=O)c1	n	35.5	n	n	n	n
O=C1NC[C@H](CCCCN2C[C@H](Cc3ccccc3)N(Cc3ccccc3)C(=O)C2=O)N(CC2CCCCC2)C1=O	x	x	n	n	x	n
CC(C)CCC(CCN1CCOCC1)c1ccc2c(c1)OCO2 (stereo not drawn)	n	n	n	n	n	n
COCCNc1nc(NCc2ccccc2F)c2sccc2n1	n	n	n	n	n	n
Clc1ccc(-c2c[n+](Cc3ccc(Cl)cc3Cl)c3n2CCCCC3)cc1	n	48	n	n	n	n
COc1cccc(C(=O)C2CCCN(Cc3ccc(OC)c(Cn4cncn4)c3)C2)c1 (stereo not drawn)	n	37	n	n	n	n
CC(C)C[C@@H]1CN=C(N)N1C[C@@H]1CCCN1C[C@H](C)N1C[C@@H](Cc2ccccc2)N(CCCC2CCCC2)C1=N	n	34	n	n	n	n
CCOC(=O)C1(CC2CC2)CCN(Cc2ccc(C(=O)OC)cc2)CC1	n	60	n	n	n	n
O=C(Nc1cccc(Br)c1)Oc1cccc2cccnc12	n	43.5	n	n	n	n
COc1ccc(/C(N)=N/OC(=O)CC2CCCCC2)cc1	n	n	n	n	n	n
O=C(CNC(=O)C1CCCCC1)Nc1ccccc1Cl	n	n	n	n	n	n
CCOc1ccc(NC(=O)CN(C)C(=O)C2=COCCO2)cc1OCC	n	n	n	n	n	n
CN1OC[C@@H]2CN(C(=O)C(C)(C)C)[C@H](c3ccc(-c4cccnc4)cc3)C[C@@H]21	n	n	n	n	n	30
CCOC(=O)c1ccc(NC(=O)C2CCCN(S(=O)(=O)c3ccc(F)cc3)C2)cc1 (stereo not drawn)	n	47.7	n	n	n	n
Cn1cc(CN2CCCC(C(=O)Nc3ccc(-c4cccc(F)c4)cc3)C2)cn1 (stereo not drawn)	n	n	n	n	n	n
COCCNC(=O)Cc1ccc(F)cc1	n	n	n	n	n	n
CCn1c(=Nc2ccc(N3CCOCC3)cc2)ccc2ccccc21	n	n	n	n	n	n
CN1CCC(=C(c2ccccc2)c2ccc(Br)cc2)CC1	n	53.7	n	21.6	n	n
C=CCn1c(SCCOc2ccc(OC)cc2)nnc1C(CO)NC(=O)c1ccc(OC)cc1 (stereo not drawn)	n	n	n	n	n	24.8
COc1ccccc1CNC(=O)C(=O)Nc1ccc(C(=O)N2CCC(C)CC2)cc1	n	n	n	n	n	n
CC(C)[C@H](CN1CCC[C@H]1CN1C(N)=NC[C@@H]1Cc1ccccc1)N1C[C@@H](Cc2ccccc2)N(CCc2ccc(Cl)c(Cl)c2)C1=N	n	n	n	n	n	n
CCn1c(-c2c(Cl)c(C)nn2C)n[nH]c1=S	n	n	n	n	n	n
c1ccc2c(c1)OCC(CNc1ncnc3sccc13)O2 (stereo not drawn)	n	n	n	n	n	30.7
O=C(C1CCN(S(=O)(=O)c2cccc3nsnc23)CC1)N1CCn2c1nc1ccccc12	n	n	n	n	17	n
